FUS suppressor – FUS proteinopathy suppression in yeast; Potency, µM (titrated, usually from 76.6 µM), most hits filed as activators; S. cerevisiae FUS-expressing, growth rescue, OD600, 24 h; AID 1347120; 390,000 compounds, 0.24% hits;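 also: potency is read from the fitted curve at half-maximal effect; plate controls were DMSO vehicle for no effect and reference control for full effect; nearly all actives have a fitted effect of over 55% in size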
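Cultures pregrown in 2.5% raffinose medium are shifted to minimal medium containing 2% galactose to express toxic FUS. Compounds are tested at several concentrations. After 24hr at 30C, growth is quantified at 600 nm absorbance.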
Abeta rescue – restores growth of yeast expressing A-beta42 peptide; yeast expressing A-beta42, growth rescue, OD600, 48 h; response scale: 0% DMSO, 100% iron-clioquinol control; Potency, µM (top dose mostly 46.1 µM), actives largely listed as activators; 410,000 compounds, 0.063% hits; also: potency is read from the fitted curve at half-maximal effect; nearly all actives have a fitted effect of over 55% in size
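Yeast A-beta toxicity model in growth medium with pinned compounds, 48 h at 30 C; growth read as absorbance at 600 nm. Normalized to FeCl3/clioquinol equimolar mix (positive) and DMSO (negative).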
MmCpn inh – M. maripaludis TRiC chaperonin inhibition; purified Mm-Cpn ATPase, ADP Transcreener TR-FRET; Potency, µM (series often up to 76.9 µM), for the others: at the top dose activity, negative = inhibition, actives largely listed as inhibitors; 330,000 compounds, 0.031% hits; AID 504842; also: potency is read from the fitted curve at half-maximal effect; % is scaled to controls: 0 for no effect and ±100 for the full control effect; nearly all actives have a fitted effect of over 80% in size
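Quantitative HTS used 25 nM Mm-CPN and 10 uM ATP in magnesium/KCl Tris buffer, pH 7.4, with 1 mM DTT. Hydrolysis ran 30 min at 37°C; ADP was read by HTRF.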
CCT modulator – modulators of cytosolic chaperonin (CCT/TRiC) activity; purified chaperonin ATPase assay, HTRF ADP detection, 30 min; activity change, % (no concentration beside the values), hits read low; 360,000 compounds, 0.3% hits; in the data active = activity change below about -30%; also: % is scaled to controls: 0 for no effect and ±100 for the full control effect
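Enzyme 40 or 20 nM (batch-dependent) in Tris pH 7.4/KCl/MgCl2/DTT; cpd 76 uM single point; ATP 10 uM; 30 min 37 °C; Transcreener ADP HTRF detection, 30 min RT; ratio 665/615.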
aSyn yeast inh – alpha-synuclein toxicity inhibition in yeast; Yeast expressing alpha-synuclein, growth rescue, BacTiter-Glo, 24 h; Potency, µM (doses to about 46.1 µM), without a hit: at the top dose growth rescue (activation), actives largely listed as activators; 370,000 compounds, 0.14% hits; AID 652106; also: potency is read from the fitted curve at half-maximal effect; % of control where 0% means no effect; nearly all actives have a fitted effect of over 65% in size
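Rescue of yeast growth: cells expressing toxic alpha-synuclein, induced in galactose at OD600 0.02, incubated with compound 24 h at 30 C. ATP luminescence quantified growth; inhibitors of toxicity appear as activators.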
TDP-43 yeast inh – TDP-43 toxicity inhibition in yeast | AID 652104 | 410,000 compounds, 1.8% hits | TDP-43 expressing yeast growth rescue, BacTiter-Glo, 24 h | Potency, µM (highest dose often 46.1 µM), for the others: at the top dose growth rescue (activation), hits mostly activators; also: potency is read from the fitted curve at half-maximal effect; % of control where 0% means no effect; nearly all actives have a fitted effect of over 50% in size
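In this qHTS, compounds that restore growth of yeast expressing TDP-43 appear as activators. Cells (OD600=0.02, galactose medium, raffinose-pregrown) are incubated with compound 24 hr at 30 deg C and growth is quantified by BacTiter-Glo.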
Numbers without * were called inactive; i = inactive; ? = inconclusive; . = no result given; [ ] = remark or other dose. Sampled rows, rich in hits. Any-hit rate of the full collection: about 2.3%. Unless noted, calls follow the shape of the dose curve; as a rule, active = well fitted curve in the direction sought with a large enough effect; inconclusive = small, poorly fitted or top-dose-only effect, or another doubt; inactive = no such curve, though single readings can be large; an effect the other way counts as inactive or inconclusive.

SMILES	FUS suppressor	Abeta rescue	MmCpn inh	CCT modulator	aSyn yeast inh	TDP-43 yeast inh
C[C@@H]1COc2cc(N3CCSCC3)ccc2S(=O)(=O)N1C	i	.	.	.	.	.
CC1(C(=O)NS(=O)(=O)c2ccccc2Cl)CCN1C(=O)c1cccc2ccccc12 (stereo not given)	i	i	.	1.7	5.6%	?
CC(Oc1cccnc1[N+](=O)[O-])C(=O)Nc1cccc(Cl)c1 (stereo not given)	i	i	1.0%	-1.2	-1.1%	15.8µM*
Cc1ccc(CNC(=O)c2sc3nc(-c4ccc(F)cc4)ccc3c2N)cc1	25.1µM*	i	.	.	.	7.8%
CCN(CC)c1nc(NC2CCN(C)CC2)c2cc(OC)c(OC)cc2n1	.	.	.	.	-1.4%	.
O=C(NCc1csc(-c2ccccc2)n1)c1cc(F)cc2c1OCOC2	i	i	5.2%	-8.3	5.7%	12.6µM*
Nc1cc(N2CCCC2)ccc1[N+](=O)[O-]	i	i	-1.1%	0.7	2.2%	23.2%
O=[N+]([O-])c1ccc(N2CCCC2)cc1N1CCCC1	i	i	0.8%	-1.2	1.6%	15.8µM*
COc1ccc(CNCc2cccc(OC)c2OC)cc1Br	i	i	-2.0%	-2.7	-2.7%	-3.7%
CN(C)c1ccc(C2C=Cc3ccccc32)c2ccccc12 (stereo not given)	.	.	.	.	-18.2%	.
CC1(C)COC(/C=C/c2cccc([N+](=O)[O-])c2)=N1	i	i	-3.3%	-39.0*	17.4%	4.4%[9.22 µM]
CCC(CC)COC(=O)C(C#N)c1nc2ccccc2nc1N1CCOCC1 (stereo not given)	i	i	-0.5%	0.3	6.2%	20µM*
C[C@H]1COc2cccc(F)c2S(=O)(=O)N1C	i	.	.	.	.	.
O=C(Cc1ccc(-n2cccc2)cc1)N1CCN(c2ccccc2F)CC1	.	i	0.0%	0.0	0.4%	17.8µM*
CCCCNC(=O)NS(=O)(=O)c1ccc(NC(=O)CSc2nnc(-c3ccc(Cl)cc3)n2N)cc1	i	.	.	.	.	.
COc1cccc(CNC(=O)CSc2n[nH]c(-c3ccccc3Cl)n2)c1	i	i	.	.	.	5.3%
CN(C)C(=O)/N=N/C(=O)N(C)C	.	.	.	.	7.9%	.
O=[N+]([O-])c1cc(/C=N/O)ccc1Sc1ccccc1	i	i	-0.3%	-1.6	18.5%	3.16µM*
CC1CC(C)CN(C(=O)c2ccncc2)C1 (stereo not given)	i	?	0.3%	-37.8*	-2.6%	9.8%
COc1cccc(NC(=O)CN(C)C(=O)c2c(C)noc2C)c1	.	i	-11.3%	-1.7	0.2%	-7.5%
c1csc(CNc2ncnc3sccc23)c1	i	i	.	1.2	-2.3%	14.1µM*
CN(C)c1ccc(/C=C2\c3ccccc3-c3ccc(N(C)C)cc32)cc1	.	.	.	.	0.7%	.
CCOC(=O)c1sc(NNC(=O)c2ccc(F)cc2)nc1C	i	?	-1.8%	-2.8	?	14.1µM*
CC(C)CCNC(=O)C1CCN(S(=O)(=O)c2cccc3nsnc23)CC1	i	i	.	.	.	3.5%
CCOC(=O)c1cc2c(C(F)(F)F)cc(-c3cccnc3)nc2o1	i	i	-0.3%	-31.6*	6.6%	-0.7%
COc1ccccc1CNC(=O)COc1ccc(Br)c(C)c1	i	i	3.2%	0.8	15.1%	17.8µM*
O=C1c2c(O)ccc(O)c2C(=O)c2c(NCCNCCO)ccc(NCCNCCO)c21	28.2µM*	i	-26.1%	-1.8	-20.2%	0.3%
COC(=O)c1ccc(NC(=O)CC2C(=O)N(c3cccc(OC)c3)C(=O)N2Cc2ccco2)cc1 (stereo not given)	i	i	.	.	.	4.8%
Cc1cc(C)cc(NC(=O)C2CCC(CNS(=O)(=O)c3ccc4c(c3)C(C)(C)C(=O)N4C)CC2)c1 (stereo not given)	?	i	.	.	.	4.7%

Screens deposited in PubChem BioAssay by National Center for Advancing Translational Sciences (NCATS).
